Measurements taken from the supplement of paper PMC11417369.
± gives the standard deviation of the averaged measurements. In all, about 25,000 sequences were measured (“ln(normalized median fluorescence intensity)”: median about 10, highest 2% from about 12 on). The sample holds the highest values, similar sequences and a random draw of the others, so the mix is not that of the screen.

The sequences below were run on PfAP2-G AP2 domain (GST-tagged) (assay: gcPBM binding intensity (ln(normalized median fluorescence intensity)); higher = stronger DNA binding).
In short: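 Each value is the highest Masliner-normalised natural-log median intensity across replicate spots of either orientation of a probe. The probes were primer-extended double-stranded 36-bp intergenic genomic sequences on an Agilent 4 × 180k array, alongside negative controls, exposed for 1 h to GST-tagged P. falciparum DNA-binding domains expressed in E. coli. Bound protein was picked up with Alexa488 anti-GST antibody and scanned at 488 nm.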

| Sequence | gcPBM binding intensity (ln) |
| --- | --- |
| CGTTACACAAAAATATGTACATATATACATATATAT [XGTACX_site4631] | 11.1 ± 0.64 |
| AAGAAAAAACAAACATGTACACATAATTTAGTTTTT [XGTACX_site3121] | 11.4 ± 0.89 |
| AAAAGAATTTGAAGTCGTACAATATCTATTATATGA [XGTACX_site8275] | 11.2 ± 0.78 |
| TGCCTATTTTGGATGTGTACACATATATATATTTAT [XGTACX_site6741] | 11.7 ± 0.88 |
| GTATATATATATAAAAGTACATGTTATGAAAAAAAA [XGTACX_site5410] | 11.3 ± 0.81 |
| TTCCTTTGTCCTAACTGTACTCAAATTTATTAGTGG [XGTACX_site226] | 11.8 ± 0.75 |
| TATAATAAAATATTTTGTACGTATATTTTAATATTT [XGTACX_site2582] | 11.2 ± 0.72 |
| AAAAAAAAAAAAAAGAGTACACAGACGTTCAAAGGT [XGTACX_site7566] | 11.7 ± 0.77 |
| GCTTCTTAATATCATACACACATAGATATATTTATA [CACACA_site5676] | 9.925 ± 0.078 |
| AAAGAAAATAGGTGTACACATAATAAATACAGCTAT [CACACA_site5917] | 11.7 ± 1.1 |
| ACATTAAAAAAAAAATGTACATAAATATTTTTCCTT [XGTACX_site4361] | 11.1 ± 0.59 |
| TAACAATAACTTTATACACACATAATATAAATATAT [CACACA_site7635] | 9.87 ± 0.014 |
| AAAAAAAAAAAAAGTACACACATACATATAAATATA [CACACA_site8533] | 11.5 ± 0.86 |
| ATATATATACTGTGTACACACATATGTATTTATATA [CACACA_site4600] | 11.6 ± 0.78 |
| TTAACCACTAAAAGTACACACATATATACATATATA [CACACA_site3912] | 11.4 ± 0.92 |
| ACATATTAATTATAAAGTACATATATATATATATAT [XGTACX_site4540] | 11.3 ± 0.79 |
| ATGTGTATATATTATTGTACATATATATATATATAT [XGTACX_site4627] | 11.2 ± 0.82 |
| TATTTTTTTAATAACTGTACTTTTTTGTCAAATGGA [XGTACX_site4179] | 11.7 ± 1.2 |
| AAGAATATTAATATAAATAAGTAAATAAATAAATAA [CACACA_negctrl_site417] | 9.78 ± 0.11 |
| GTGTAATATATTTTTCGTACATATTATATATATATA [XGTACX_site1675] | 11 ± 0.69 |
| ATATATATGTATGTATGTACACACAAAAAATGGAAT [XGTACX_site7879] | 11.5 ± 0.79 |
| CATAAATACTATATATGTACGTAATTTTTAAAACAT [XGTACX_site7710] | 11.6 ± 0.83 |
| TTACATATTTTTTAACGTACATAAATATATATGTAT [XGTACX_site8406] | 11.4 ± 0.79 |

| Sequence | gcPBM binding intensity (ln) |
| --- | --- |
| TAATATTTTTTGTGTACACATATATATATATATATA [CACACA_site5504] | 11.7 ± 0.88 |
| TATAATATTCCTTTTTAACACACATATGAACAAATA [CACACA_site7932] | 10.1 ± 0.18 |
| TTATATATTTTTATGTGTACTTATATATATATATAT [XGTACX_site6211] | 11.7 ± 1.1 |
| AGAAATTAATCGAGGTGTACGTACATCCAAATATAT [XGTACX_site7650] | 11.8 ± 1.2 |
| TTGTAGATATTTATATGTACGAATTTATAAATATAG [XGTACX_site3611] | 11.1 ± 0.76 |
| AAATAATTTATAAATAAATACATTGTTACTTTTTCT [GTGCAC_negctrl_site639] | 9.62 ± 0.29 |
| ATATATATCGGACACACACACATGTTTTAAAACTAT [CACACA_site4218] | 10.9 ± 0.64 |
| TCTTATGATGGAATGTTAAATATTACATTTTGTTTA [TGCATGCA_negctrl_site503] | 9.51 ± 0.22 |
| CACAGACACCCATACACACACATACCCATATATATA [CACACA_site5023] | 10.4 ± 0.26 |
| GATGATAAAATATGTACACACAGTTTATACATTTTG [CACACA_site4055] | 11.3 ± 0.76 |
| ATAAATATTTACAAAAGTACACATAACTTTAGATAT [XGTACX_site1685] | 11.4 ± 0.9 |
| TACAAATTTATATAAAGTACAAAAAATAATAAAAAT [XGTACX_site7355] | 11.1 ± 0.57 |
| AAATAATATATATACACACACACATATATATATACA [CACACA_site554] | 10.03 ± 0.028 |
| TATTCCAAAAATGTGTGTACATAAATACAATATTAT [XGTACX_site2653] | 11.4 ± 0.89 |
| ATGTCTATATATTAAGGTACACATATATGCTATTCA [XGTACX_site6008] | 11.1 ± 0.57 |
| GCCTATATGTTTAGTTGTACTCCTAATATTATTTGT [XGTACX_site6060] | 11.7 ± 1.1 |
| AAGGTATAATATATTTGTACATATACATTTTTGAAT [XGTACX_site6493] | 10.9 ± 0.61 |
| CTTTGGTTATAACACACATGCACACGTAAATAAATA [TGCATGCA_site976] | 10.5 ± 0.25 |
| TAAGTATAAAAAAATAGTACAATTATGAAATATCGT [XGTACX_site2529] | 11.2 ± 0.71 |
| AATATATATATTTAAGTGCATAATATTGTAATATTA | 9.91 ± 0.028 |
| TGTATATACATAAAGTGTACGTATATTTATATATAT [XGTACX_site4320] | 11.6 ± 0.98 |
| AACGATATATGTACTACACACATTATGTCATCCTAT [CACACA_site2464] | 11.5 ± 0.83 |
| TGTATGTATGTATTATTTGTTATTTTAATTTTTTTG [TGCATGCA_negctrl_site256] | 10.36 ± 0.085 |
